TROY signal inh – inhibitors of TROY-dependent NF-kB signaling | hit rate 0.98% among 360,000 | Q293 LMP1-TROYcd NF-kB luciferase reporter, 4 h | inhibition, % at 10 µM;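 active = compounds whose plate-normalised and pattern-corrected inhibition of the luciferase reporter signal at the single screening dose is 50% or more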
HSP90 inh – inhibitors of HSP90 luciferase refolding in rabbit reticulocyte lysate; luciferase refolding luminescence, 3 h; inhibition, % at 5.6 µM; hit rate 0.91% among 290,000; AID 1789;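 active = inhibition above the screen-wide mean plus 3 SD, computed separately per campaign, cut at about 16% in these data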;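 note: 0% = DMSO wells and 100% = 60 µM geldanamycin wells; inhibitors lower the luminescence because luciferase stays unfolded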
TWEAK Fn14 block – inhibitors of TWEAK-Fn14 interaction signaling; hit rate 2% among 360,000; inhibition, % at 10 µM; TWEAK-stimulated Fn14 reporter cells, luciferase luminescence, 8 h; in the data active = inhibition above about 50%
LGR2 antag – inhibitors of bursicon-induced Drosophila LGR2 receptor cAMP signaling. HEK293 LGR2, CRE-luciferase, bursicon-stimulated, 4 h. inhibition, % at 9.99 µM. hit rate 0.35% among 380,000. AID 720647;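 active = drop in luminescence signal, shown as inhibition above about 50% in the replicate tests, limit read from the data, passing the limit was not always enough; inconclusive = probably only some replicates passing the limit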;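 note: agonist challenge used bursicon conditioned medium at about half maximal strength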
HSP90 inh confirm – HSP90 inhibition, confirmation assay; shares compounds with HSP90 inh; hit rate 64% among 2,300; inhibition, % at 5.9 µM; rabbit reticulocyte lysate, luciferase refolding luminescence, 3 h; AID 1846; in the data active = inhibition above about 18%;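 note: 0% = vehicle wells and 100% = reference inhibitor wells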
luciferase ctr – blocks native firefly luciferase in HSP90 counter-screen; shares compounds with HSP90 inh; purified native firefly luciferase, luminescence; inhibition, % at 5.9 µM; hit rate 48% among 2,300;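 active = inhibition above the mean inhibition of all tested sample wells plus 3 SD, cut at about 10% in these data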;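 note: 0% = DMSO with luciferase and 100% = wells lacking luciferase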
Target sequence (P08659 whole entry, looked up): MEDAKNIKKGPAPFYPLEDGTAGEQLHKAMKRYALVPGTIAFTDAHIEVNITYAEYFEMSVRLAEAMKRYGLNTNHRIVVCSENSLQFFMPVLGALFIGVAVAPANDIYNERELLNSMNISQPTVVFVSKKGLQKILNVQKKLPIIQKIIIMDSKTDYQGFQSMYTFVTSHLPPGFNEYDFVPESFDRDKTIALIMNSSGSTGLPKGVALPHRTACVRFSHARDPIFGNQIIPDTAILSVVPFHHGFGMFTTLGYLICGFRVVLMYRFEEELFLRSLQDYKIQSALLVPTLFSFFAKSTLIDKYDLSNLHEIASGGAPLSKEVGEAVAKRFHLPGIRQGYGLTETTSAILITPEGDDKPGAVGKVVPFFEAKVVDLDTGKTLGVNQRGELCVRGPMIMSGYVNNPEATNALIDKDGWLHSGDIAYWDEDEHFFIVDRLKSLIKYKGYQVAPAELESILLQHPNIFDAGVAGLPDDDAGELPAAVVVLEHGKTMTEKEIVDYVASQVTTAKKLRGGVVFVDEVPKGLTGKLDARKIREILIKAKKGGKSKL
* hit, by the source's call; ? = inconclusive; / = no result given. Most compounds without a hit are left out; they make up all but 2.2% or so of the library.

SMILES | TROY signal inh | HSP90 inh | TWEAK Fn14 block | LGR2 antag | HSP90 inh confirm | luciferase ctr
COc1ccc(/C=c2\s/c(=C/C(=O)c3ccc(C)cc3)[nH]c2=O)c(OC)c1 | -2 | 2 | -37 | 0 | / | /
NC(=O)N/N=C/c1cn(-c2ccccc2)nc1-c1cccnc1 | / | 6 | / | / | / | /
COCCCN=Cc1c(C)[nH]n(-c2ccc(Br)c(C)c2)c1=O | 71* | 18* | 65* | 16 | 42* | 38*
CC(C)(C)C(=O)Nc1ccc(-c2cn3ccsc3n2)cc1 | 48 | 29* | 74* | / | 49* | 33*
O=C(OCC(F)(F)F)c1cccc(COc2ccc3ccccc3c2)c1 | -53 | 25* | -2 | / | 93* | 22*
C[C@@H]1CCCCO[C@@H](CN(C)C(=O)Nc2ccc(F)cc2)[C@@H](C)CN([C@H](C)CO)C(=O)c2cc(NC(=O)CCC(F)(F)F)ccc2O1 | / | / | / | 6 | / | /
CCOC(=O)c1sc(NC(=O)c2ccc(OC)cc2)nc1C | -35 | 18* | -10 | -21 | 28* | -6
O=C(O)c1cccc(N/N=C/c2ccc(OC(F)(F)F)cc2)c1 | -64 | 47* | -18 | -9 | 76* | 76*
Cc1cc2ccccc2n1CCNC(=O)c1ccccc1 | 28 | 40* | 30 | -25 | 51* | -3
O=c1oc2ccccc2c2oc3cc(O)c(O)cc3c12 | -23 | -6 | -33 | -23 | / | /
CC(C)(C)NC(=S)NCc1ccncc1 | 8 | 23* | 11 | -7 | -2 | -4
CCC1C/C(=C\c2cc(OC)c(OC)cc2OC)C(=O)/C(=C/c2cc(OC)c(OC)cc2OC)C1 (stereo unspecified) | 12 | 2 | 26 | / | / | /
COC(=O)c1cccc(NC(=O)NC(=O)c2ccccc2Cl)c1 | -17 | 29* | -14 | -2 | 71* | 16*
Cc1ccc(Cl)cc1Nc1nc(-c2sc(NC(=O)c3cccc(Cl)c3)nc2C)cs1 | / | 65* | / | / | 44* | -20
CC(C)c1ccc(NCCC(=O)c2cccs2)cc1 | 11 | 29* | 44 | -60 | 35* | -9
c1ccc2c(C3=NNC(=NC4CC4)SC3)c[nH]c2c1 | 36 | 19* | 78* | 58* | 61* | 38*
N#Cc1cc2ccccc2nc1N | 25 | 20* | 23 | 2 | 3 | -1
CCC(=O)N1CCC2(CC1)CN(Cc1ccccn1)[C@H](CO)c1[nH]c3cc(OC)ccc3c12 | / | / | / | -10 | / | /
CCCNC(=O)N[C@@H]1C=C[C@@H](CC(=O)NC2CCCCC2)O[C@@H]1CO | / | / | / | -15 | / | /
NNC(=O)CSc1cccc2cccnc12 | 6 | -4 | 5 | 14 | / | /
CCCCn1c(NC(C)=O)c(C#N)c2nc3ccccc3nc21 | 12 | 24* | -1 | / | 3 | -2
CNC[C@H]1OCCCC[C@H](C)Oc2ccc(NS(=O)(=O)c3ccccc3)cc2C(=O)N([C@@H](C)CO)C[C@H]1C | / | / | / | 5 | / | /
CC(C)C#Cc1cnc2c(c1)C(=O)N([C@@H](C)CO)C[C@H](C)[C@H](CN(C)C(=O)Cc1ccccn1)O2 | / | / | / | 5 | / | /
O=C(CSc1nc2ccccc2[nH]1)NCCc1ccc(Cl)cc1 | -1 | 25* | 13 | -6 | 1 | -4
C[C@H](CO)N1C[C@H](C)[C@@H](CN(C)C(=O)C2CC2)Oc2cc(C#CCN(C)C)ccc2S1(=O)=O | / | / | / | 2 | / | /
SMILES | TROY signal inh | HSP90 inh | TWEAK Fn14 block | LGR2 antag | HSP90 inh confirm | luciferase ctr
c1csc(-c2nc(CN3CCSCC3)cs2)c1 | 15 | 27* | 60* | ? | 55* | 31*
Cc1[nH]n(-c2ccccc2)c(=O)c1C(c1cccc([N+](=O)[O-])c1O)c1c(C)[nH]n(-c2ccccc2)c1=O | 22 | 24* | 0 | 2 | -10 | -4
O=C(/C=C/c1ccccc1)NC(NC(=S)Nc1ccc(C(=O)O)cc1)C(Cl)(Cl)Cl (stereo unspecified) | 0 | 1 | -3 | 0 | / | /
C/C(=N/Nc1ccc(C(=O)O)cc1)c1ccc(O)c(O)c1O | 40 | 29* | 7 | 0 | 54* | 45*
O=C(NN1CCCCC1)c1cccc(COc2ccc(Cl)cc2)c1 | -38 | 0 | -2 | -166 | / | /
CCOc1ccc(OCc2cccc(C(=O)N3CCCCCC3)c2)cc1 | -46 | 28* | -16 | 46 | 56* | 52*
Cc1nc2cc(NC(=O)Nc3ccccc3Cl)ccc2n1C | 34 | 32* | 59* | 51* | 59* | 38*
COc1ccc(CCN(Cc2cccs2)S(=O)(=O)c2ccc(S(=O)(=O)N3CCCCCC3)cc2)cc1OC | 7 | 3 | -3 | 14 | / | /
CC(NC(=O)COc1cccnc1[N+](=O)[O-])c1ccc(F)cc1 (stereo unspecified) | -10 | 30* | -10 | 12 | 3 | -6
COc1ccc(CN=C2NN=C(c3ccc(Cl)cc3)CS2)cc1 | 8 | -3 | -15 | 5 | / | /
O=c1oc2ccc(Cl)cc2nc1/C=C(\O)c1cccs1 | -40 | 63* | 5 | -42 | 79* | -11
O=C1c2ccccc2S(=O)(=O)N1Cc1nc2ccccc2s1 | 79* | 37* | 103* | / | 21* | -5
C[C@@H]1CN([C@@H](C)CO)C(=O)Cc2cc(NS(C)(=O)=O)ccc2O[C@H]1CN(C)C(=O)Nc1ccc(F)cc1 | / | / | / | -15 | / | /
C=CCN1C(=O)/C(=C\c2ccc(Cl)cc2)N=C1SCC(=O)NCCC | -16 | -1 | -17 | -2 | / | /
COc1cc(/C=N/NC(=O)c2ccccc2)ccc1O | -27 | -1 | -3 | -49 | / | /
CCOC(=O)c1ccccc1N/C=C/C(=O)c1cccs1 | 34 | 2 | 0 | -46 | / | /
C[C@@H]1CCn2cc(nn2)COC[C@@H](c2ccccc2)NC1=O | / | / | / | 9 | / | /
CC(=O)NCCN=Cc1sc2ccccc2c1O | 37 | 20* | -5 | / | 3 | -8
O=c1oc(Nc2cccc(F)c2)nc2ccccc12 | -11 | 18* | 34 | / | 2 | -14
Cc1ccc(S(=O)(=O)c2ncccc2N)cc1 | -14 | -2 | 6 | 0 | / | /
COc1ccc(CN2CC(C(=O)N3CCOCC3)CC2=O)cc1 (stereo unspecified) | -4 | -1 | 2 | / | / | /
CC1=CC(=C2C(=O)c3ccccc3C2=O)C=C(C)N1C | -21 | -1 | 10 | -12 | / | /
CCC(=O)Nc1c(S(=O)(=O)c2ccc(C)cc2)c2nc3ccccc3nc2n1C(C)c1ccccc1 (stereo unspecified) | 34 | -4 | 35 | 15 | / | /
O=C(Nc1nc2ccc(Br)cc2s1)c1ccco1 | -28 | 3 | 46 | 42 | / | /
Cc1ccccc1Nc1nc(-c2sc(NC(=O)c3ccccc3)nc2C)cs1 | / | 59* | / | / | 30* | -14
CC(C)(C)c1ccc(C(=O)Nc2ccc(CC(=O)O)cc2)o1 | 55* | 22* | 88* | -7 | 23* | -30
C#CCOc1c(Cl)cc(/C=N/NC(N)=S)cc1OCC | -24 | 0 | 50 | 12 | / | /
COc1ccccc1C(=O)NNC(=O)c1ccc2ccccc2c1 | -13 | 18* | -12 | -17 | -3 | -14
Cc1ccc(-n2cc(C(=O)c3ccccc3O)cn2)cc1 | 47 | 31* | 83* | / | 61* | 48*

Assay outcomes (PubChem)
